Data on 20 compounds can be found in PubChem BioAssay.

The structures appear in SMILES notation. A number with no mark means an inactive call. For some of these results: Entries with a potency or affinity are not part of this list. Calls of active or inactive are those of the source. Unless noted, how the calls were made is not given here.

What is called inhibition is the drop in the measured response relative to a control, in per cent.

Test [1] in a line: antimalarial activity against Dd2 strain (AID 2302;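 active means growth inhibition above 50% at the single 2 µM test dose, taken to imply half-maximal potency below 2 µM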;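 further: 0% = DMSO untreated growth and 100% = chloroquine plus artemisinin killed control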). The conditions noted are these: P. falciparum Dd2 in RBCs, LDH growth readout, 72 h; at 2 µM; stronger effect = higher value.
A short description of test [2]: human hepatoma cell viability loss – ATP luminescence, cytotoxicity control for P. falciparum antimalarial project, primary screen (AID 2303;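 active means inhibition above 50%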;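 further: 0% = DMSO wells and 100% = digitonin-killed cells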). The conditions noted are these: HepG2 viability, 24-48 h, at 10 µM, stronger effect = higher value.
Test [3] has as its target L-lactate dehydrogenase (Plasmodium falciparum (isolate CDC / Honduras)) (UniProt Q27743). Description: PfLDH activity inhibition – cell lysate, 3D7 strain, counter-screen for P. falciparum growth inhibition project (AID 2304).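 Further: 0% = vehicle and 100% = reference inhibitor.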 As to conditions: P. falciparum 3D7 crude extract, LDH APAD/NBT absorbance; at 2 µM; stronger effect = higher value.
A short description of test [4]: inhibition of 3D7 malaria parasite growth – strain 3D7 (AID 2306).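 Further: 0% = DMSO wells and 100% = chloroquine plus artemisinin control wells.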 The conditions noted are these: P. falciparum 3D7 erythrocytic growth, LDH absorbance, 72 h; at 2 µM; stronger effect = higher value.
In test [5] the target is Calcium-dependent protein kinase 1 (Plasmodium falciparum (isolate 3D7)) (UniProt P62344). Description: PfCDPK1 kinase inhibitors, biochemical, TCAMS library (AID 1159585; cut-off not given, nearly all actives have IC50 up to about 0.98 µM;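 further: inhibitors leave more ATP so luminescence rises with inhibition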). As to conditions: recombinant PfCDPK1, Kinase-Glo ATP depletion luminescence. Background: In Kinase-Glo more light means more ATP remaining.
Sequence of Calcium-dependent protein kinase 1 (Plasmodium falciparum (isolate 3D7)) (P62344 whole entry, looked up): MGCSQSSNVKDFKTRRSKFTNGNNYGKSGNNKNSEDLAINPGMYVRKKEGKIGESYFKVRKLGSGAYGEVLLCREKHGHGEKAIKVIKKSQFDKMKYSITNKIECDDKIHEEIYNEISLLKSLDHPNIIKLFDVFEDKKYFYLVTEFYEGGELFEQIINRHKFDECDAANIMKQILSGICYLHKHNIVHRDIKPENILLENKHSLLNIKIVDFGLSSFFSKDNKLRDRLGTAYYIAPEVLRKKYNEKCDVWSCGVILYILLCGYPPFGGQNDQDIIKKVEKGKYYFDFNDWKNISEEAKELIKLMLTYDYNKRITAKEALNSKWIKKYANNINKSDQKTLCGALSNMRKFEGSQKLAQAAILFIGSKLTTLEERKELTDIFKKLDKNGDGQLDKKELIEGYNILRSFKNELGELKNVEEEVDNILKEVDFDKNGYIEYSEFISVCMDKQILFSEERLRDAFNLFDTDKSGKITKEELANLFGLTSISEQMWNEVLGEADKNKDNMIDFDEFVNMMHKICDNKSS
The target in test [6] is Plasmodium falciparum protein kinase 6 (PK6, PF3D7_1337100) (UniProt Q8IDW1). Briefly: PfPK6 kinase inhibitors, biochemical, TCAMS library (AID 1159586). The conditions noted are these: recombinant PfPK6, Kinase-Glo ATP depletion luminescence.
Sequence of Plasmodium falciparum protein kinase 6 (PK6, PF3D7_1337100) (Q8IDW1 1-305): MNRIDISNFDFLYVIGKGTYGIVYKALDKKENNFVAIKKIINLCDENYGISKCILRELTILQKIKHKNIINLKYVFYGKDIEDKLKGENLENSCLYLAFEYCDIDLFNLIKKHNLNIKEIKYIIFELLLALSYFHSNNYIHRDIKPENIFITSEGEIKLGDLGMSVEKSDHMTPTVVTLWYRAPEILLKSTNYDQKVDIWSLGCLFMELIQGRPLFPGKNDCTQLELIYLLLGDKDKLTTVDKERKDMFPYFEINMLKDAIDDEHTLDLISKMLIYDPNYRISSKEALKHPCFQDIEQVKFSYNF
Test [7] concerns the target Protein kinase 7 (PK7), Plasmodium falciparum 3D7 (PF3D7_0213400) (UniProt Q7YTF7). Description: inhibition of Plasmodium PK7 catalytic activity – biochemical, TCAMS antimalarial set, Kinase-Glo luminescence (AID 1159587). The conditions noted are these: recombinant PfPK7, Kinase-Glo ATP depletion luminescence.
Test [8] deals with Calcium-dependent protein kinase 4 (Plasmodium falciparum (isolate 3D7)) (UniProt Q8IBS5). Briefly: PfCDPK4 kinase inhibitors, biochemical, TCAMS library (AID 1159588; cut-off not given, nearly all actives have IC50 up to about 0.91 µM). The conditions noted are these: recombinant PfCDPK4, Kinase-Glo ATP depletion luminescence.
Sequence of Calcium-dependent protein kinase 4 (Plasmodium falciparum (isolate 3D7)) (Q8IBS5 whole entry, looked up): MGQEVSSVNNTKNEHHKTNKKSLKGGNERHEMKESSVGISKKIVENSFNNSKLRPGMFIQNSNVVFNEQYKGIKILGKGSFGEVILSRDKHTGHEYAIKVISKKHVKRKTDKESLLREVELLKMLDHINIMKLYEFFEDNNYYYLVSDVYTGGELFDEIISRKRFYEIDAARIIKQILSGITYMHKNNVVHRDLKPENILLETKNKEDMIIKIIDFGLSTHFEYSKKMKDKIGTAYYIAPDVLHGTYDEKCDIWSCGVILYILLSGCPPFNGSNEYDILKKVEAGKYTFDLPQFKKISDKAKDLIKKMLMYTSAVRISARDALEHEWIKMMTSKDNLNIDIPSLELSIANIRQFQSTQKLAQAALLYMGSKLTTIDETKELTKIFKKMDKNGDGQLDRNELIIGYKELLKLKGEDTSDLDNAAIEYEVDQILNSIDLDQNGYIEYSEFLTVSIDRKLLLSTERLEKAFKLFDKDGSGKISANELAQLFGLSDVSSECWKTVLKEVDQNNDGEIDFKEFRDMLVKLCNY

Sequence of L-lactate dehydrogenase (Plasmodium falciparum (isolate CDC / Honduras)) (Q27743 whole entry, looked up): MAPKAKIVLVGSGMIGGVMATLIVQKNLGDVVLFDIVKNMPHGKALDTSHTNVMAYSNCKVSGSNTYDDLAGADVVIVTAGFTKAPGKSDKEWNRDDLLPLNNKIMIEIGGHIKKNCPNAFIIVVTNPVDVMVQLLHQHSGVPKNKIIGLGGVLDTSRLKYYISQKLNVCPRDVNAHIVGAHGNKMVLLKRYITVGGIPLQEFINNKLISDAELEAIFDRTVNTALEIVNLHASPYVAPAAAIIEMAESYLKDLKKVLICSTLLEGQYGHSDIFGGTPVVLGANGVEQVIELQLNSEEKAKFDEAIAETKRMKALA
Sequence of Protein kinase 7 (PK7), Plasmodium falciparum 3D7 (PF3D7_0213400) (Q7YTF7 1-343): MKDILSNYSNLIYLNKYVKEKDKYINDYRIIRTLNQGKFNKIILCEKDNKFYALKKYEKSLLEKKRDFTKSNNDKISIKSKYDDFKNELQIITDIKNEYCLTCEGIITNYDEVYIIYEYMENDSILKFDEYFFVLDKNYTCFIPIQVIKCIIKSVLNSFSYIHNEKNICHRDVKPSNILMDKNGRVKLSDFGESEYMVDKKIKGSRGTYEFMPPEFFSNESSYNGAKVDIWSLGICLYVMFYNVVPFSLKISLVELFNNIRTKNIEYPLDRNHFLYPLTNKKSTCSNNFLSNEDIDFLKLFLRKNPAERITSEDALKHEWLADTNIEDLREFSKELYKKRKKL

`COc1ccc2nccc([C@@H](O)CN3CCC(NCc4ccc5c(c4)NC(=O)C(C)(C)O5)CC3)c2c1`: the values for the growth inhibition in test [1] and in test [4] were 70% (active) and 100% (active), respectively. Further, the inhibition in test [2] was 6%; in test [3], 3%. Also, the result in test [5], in test [6], in test [7] and in test [8] was inactive.

Regarding `CCCC(C)N(Cc1ccc(C(C)(C)C)cc1)C(=O)c1cccc(C#N)c1` (stereo not given), the results for the growth inhibition in test [1] and in test [4] were 45% and 86% (active), respectively. The inhibition was 14% in test [2] and -9% in test [3]. Moreover, the result in test [5], in test [6], in test [7] and in test [8] was inactive.

`CCCOc1ccccc1C(=O)Nc1nonc1-c1ccc(OCC)c(OCC)c1`: the values for the growth inhibition in test [1] and in test [4] were 89% (active) and 99% (active), respectively. Further, the inhibition in test [2] was 46%; in test [3], -4%. The result in test [5], in test [6], in test [7] and in test [8] was inactive.

In the case of `COc1ccc(CNCCc2cccs2)cc1-c1cccc(S(=O)(=O)NCCN2CCCC2)c1`, the growth inhibition in test [1] was 41%; in test [4], 98% (active). Further, the inhibition in test [2] was 56% (active); in test [3] it was -1%. Moreover, the result in test [5], in test [6], in test [7] and in test [8] was inactive.

For the compound `Cc1cc(N[C@@H](CC(C)C)C(=O)NCCOc2ccccc2)nc(NCCc2ccccc2)n1`, the figures for the growth inhibition in test [1] and in test [4] were 29% and 94% (active), respectively. In addition, the inhibition in test [2] was 13%; in test [3], -1%. Also, the result in test [5], in test [6], in test [7] and in test [8] was inactive.

For `CCCc1cccc(C)c1OCCCON1C(N)=NC(N)=NC1(C)C`, the growth inhibition in test [1] is 96% (active); in test [4], 95% (active). The inhibition in test [2] was 57% (active); in test [3] it was -2%. The outcome in test [5], in test [6], in test [7] and in test [8] was inactive.

`c1ccc2c(Nc3ccc(Cc4ccc(Nc5c6ccccc6nc6ccccc56)cc4)cc3)c3ccccc3nc2c1`: the growth inhibition in test [1] and in test [4] was 101% (active) throughout. Also, the results for the inhibition in test [2] and in test [3] were 93% (active) and 7%, respectively. Besides, the outcome in test [5], in test [6], in test [7] and in test [8] was inactive.

With `COc1ccc(-c2ccc(NC(=O)c3cccc(Cl)c3)cc2)cc1CN(C)CCO`, the growth inhibition in test [1] was 52% (active); in test [4], 89% (active). In addition, the values for the inhibition in test [2] and in test [3] were 39% and -4%, respectively. The outcome in test [5], in test [6], in test [7] and in test [8] was inactive.

On to `Cc1nc2ccc3ccc(CN(C)c4ccc(C(=O)N[C@@H](CCC(=O)O)C(=O)O)cc4)cc3c2c(=O)[nH]1`, for which the growth inhibition in test [1] was 27%; in test [4], 95% (active). For the same compound, the inhibition in test [2] was 42%; in test [3] it was 1%. Also, the outcome in test [5], in test [6], in test [7] and in test [8] was inactive.

Consider `Nc1ncc(-c2ccsc2)c2ccc(-c3ccc4cn[nH]c4c3)cc12`, for which the growth inhibition in test [1] is 41%; in test [4], 95% (active). In addition, the inhibition in test [2] was 18%; in test [3] it was 6%. Also, the result in test [5], in test [6], in test [7] and in test [8] was inactive.

`COc1cc(OC)c2c(C)cc(NCCCN3CCOCC3)nc2c1`: the figures for the growth inhibition in test [1] and in test [4] were 3% and 99% (active), respectively. The inhibition in test [2] is 6%; in test [3] it was 0%. Further, the result in test [5], in test [6], in test [7] and in test [8] was inactive.

Consider `COc1cccc(C(=O)Nc2ccc(Nc3nc(C)cc(N(C)C)n3)cc2)c1`, for which the growth inhibition in test [1] was 33%; in test [4], 92% (active). Further, the inhibition in test [2] is 1%; in test [3], -2%. Also, the outcome in test [5], in test [6], in test [7] and in test [8] was inactive.

Take `CCOc1c(OC)ccc2c1CCN(CCN1CCC(CNC(=O)c3ccc(-c4ccc(C(F)(F)F)cc4)cc3)CC1)C2`: the results for the growth inhibition in test [1] and in test [4] were 21% and 102% (active), respectively. Further, the inhibition in test [2] is 54% (active); in test [3], 2%. Moreover, the result in test [5], in test [6], in test [7] and in test [8] was inactive.

Regarding `C=CCN1C(=O)c2[nH]nc(-c3cc(C)c(C)cc3O)c2C1c1cccc(Br)c1` (stereo not given), the results for the growth inhibition in test [1] and in test [4] were 82% (active) and 90% (active), respectively. The inhibition in test [2] is -14%; in test [3], -3%. Further, the result in test [5], in test [6], in test [7] and in test [8] was inactive.

On to `CCc1c[nH]c2c(N3CCCS3(=O)=O)cc(C(=O)N[C@@H](Cc3ccccc3)[C@H](O)CNC(C)(C)CCCC(C)C)cc12`, for which the growth inhibition was 98% (active) in test [1] and 96% (active) in test [4]. For the same compound, the figures for the inhibition in test [2] and in test [3] were 13% and -2%, respectively. For the same compound, the result in test [5], in test [6], in test [7] and in test [8] was inactive.

Take `Oc1ccc(CCNc2nc(N/N=C/c3ccc(Cl)cc3)nc(N3CCNCC3)n2)cc1`: the growth inhibition was 68% (active) in test [1] and 100% (active) in test [4]. Moreover, the inhibition was 14% in test [2] and 5% in test [3]. Further, the outcome in test [5], in test [6], in test [7] and in test [8] was inactive.

As to `CCCOc1cc(OCCC)cc(-c2ccc(C(=O)Nc3ccc4ccc(C)nc4c3)c(=O)[nH]2)c1`, the figures for the growth inhibition in test [1] and in test [4] were 76% (active) and 101% (active), respectively. For the same compound, the inhibition in test [2] was 11%; in test [3], 5%. The outcome in test [5], in test [6], in test [7] and in test [8] was inactive.

For `CN(CCCCN)Cc1ccc(-c2ccc(Cl)cc2)cc1`, the results for the growth inhibition in test [1] and in test [4] were 20% and 97% (active), respectively. Also, the inhibition was 96% (active) in test [2] and 3% in test [3]. In addition, the result in test [5], in test [6], in test [7] and in test [8] was inactive.

`Nc1cccc(CNCc2ccc(-c3ccc(-c4nc5ccccc5[nH]4)s3)cc2)c1`: the growth inhibition in test [1] is 93% (active); in test [4], 100% (active). Moreover, the inhibition in test [2] was 12%; in test [3], 4%. Besides, the result in test [5], in test [6], in test [7] and in test [8] was inactive.

For the compound `COc1cc(NCCCCNc2ccc(Cl)c(Cl)c2)nc2ccccc12`, the growth inhibition is 68% (active) in test [1] and 100% (active) in test [4]. Further, the values for the inhibition in test [2] and in test [3] were 22% and 2%, respectively. Further, the result in test [5], in test [6], in test [7] and in test [8] was inactive.
